Screening data: PubChem, National Center for Advancing Translational Sciences (NCATS)
uPA surface inh: inhibitors of cell surface uPA generation | Potency, µM (top dose mostly 38.3 µM), hits mostly inhibitors | actives 0.31% (n = 330,000) | cell surface uPA generation assay, qHTS; active means well fitted inhibition curve with a large enough effect; inconclusive means small, poorly fitted or top-dose-only effect; inactive means no such curve, though single readings can be large or run the other way; tested in mouse RAW 264.7 cells; further: nearly all actives have a fitted effect of over 55% in size
HT1080-NT tox: kills 2HG-producing HT-1080-NT fibrosarcoma cells. Potency, µM (series often up to 46.1 µM), most hits filed as cytotoxic. HT-1080-NT fibrosarcoma viability, CellTiter-Glo ATP luminescence, 48 h. actives 1.6% (n = 360,000);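 further: NT is the 2HG producing partner of a matched IDH1 knockdown line; nearly all actives have a fitted effect of over 55% in size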
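A 48-hour cytotoxicity screen used HT-1080-NT cells plated 2 hours before compound delivery. ATP-based CellTiter-Glo luminescence measured viability, normalized to DMSO and no-cell controls.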
DT40 TDP1 CPT: growth inhibition of DT40 Tdp1-/-;hTDP1 cells with camptothecin (screen for TDP1 inhibitors); chicken DT40 Tdp1-/-;hTDP1 cells + 20 nM CPT, ATP luminescence, 48 h; Potency, µM (doses to about 46.2 µM), hits mostly inhibitors; actives 12% (n = 420,000); AID 686979; further: nearly all actives have a fitted effect of over 55% in size
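Chicken DT40 Tdp1-/- cells complemented with human TDP1, 400 cells/well, exposed to compounds plus 20 nM camptothecin for at least 48 h at 37 C; viability read as ATP content by CellTiter-Glo luminescence.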
TDP1 cell noCPT: qHTS for Inhibitors of human tyrosyl-DNA phosphodiesterase 1 (TDP1): qHTS in cells in absence of CPT; actives 15% (n = 420,000); AID 686978, 2013; Potency, µM (top dose mostly 46.2 µM), hits mostly inhibitors; DT40 Tdp1-/- hTDP1 cells, no CPT, ATP luminescence, 48 h; further: nearly all actives have a fitted effect of over 55% in size
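A cellular qHTS used chicken DT40 cells lacking endogenous Tdp1 but carrying stably transfected human TDP1. Compounds were applied without camptothecin, and cell growth kinetics were judged by ATP-dependent luminescence after ≥48 hr.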
IL-1B inflam inh: blocks inflammasome-driven IL-1 beta release | THP-1 LPS/ATP IL-1B secretion, AlphaLISA, 16 h; active compounds read low | activity change, % at 57.5 µM | actives 4.7% (n = 360,000); in the data active means activity change below about -50%; inconclusive means mostly about -30% to -49%
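Secreted IL-1B measured by AlphaLISA bead assay after 16 h compound exposure of THP-1 cells; compounds (final up to 57.5 uM) added 1 h before LPS (250 ng/mL) and ATP (1.25 mM) stimulation; lower signal means less secretion.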
HT1080 IDH1KD tx: toxicity to HT-1080 IDH1 knockdown cells (counter line); actives 2% (n = 360,000); Potency, µM (top dose mostly 46.1 µM), hits mostly cytotoxic; HT-1080 IDH1 knockdown viability, ATP luminescence, 48 h; AID 686971
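IDH1KD HT-1080 cells, 750/well, RPMI + 5% FBS; compound pinned after 2 h settling; 48 h, 37 °C; CellTiter-Glo luminescence; % activity normalised to DMSO and no-cell wells; curves fitted, classed by r2 and efficacy.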
A number is an active result; – = inactive; ? = inconclusive; · = not tested or not shown; ! = not active in a repeat. A selection: hits, their analogues and other compounds. The true share with any hit is near 19%. Unless noted, the call rests on the fitted dose curve; in most records, active means well fitted curve in the direction sought with a large enough effect; inconclusive means small, poorly fitted or top-dose-only effect, or another doubt; inactive means no such curve, though single readings can be large; an effect the other way counts as inactive or inconclusive.

SMILES	uPA surface inh	HT1080-NT tox	DT40 TDP1 CPT	TDP1 cell noCPT	IL-1B inflam inh	HT1080 IDH1KD tx
O=C(NN=Cc1ccc(N(CCCl)CCCl)cc1)c1cccnc1	–	–	7.3µM	9.2µM	–	–
COc1cccc(-n2c(C)nc3ccccc3c2=O)c1	–	–	–	–	–	–
O=C(Nc1ccccc1)N1CCCC2(CCN(C(=O)Oc3ccccc3)CC2)C1	·	·	–	?	·	·
CNP(=O)(Oc1ccccc1)OC12CC3CC(CC(C3)C1)C2 (stereo not given)	–	–	–	–	–	–
O=c1[nH]c2ccccc2n1C1CCN(C(c2nnnn2C2CCCCC2)C2CC2)CC1 (stereo not given)	·	–	?	15µM	–	–
COC(=O)C1=C(c2ccccc2)C[C@@H]2CC[C@H]1N2C(=O)NCCS(C)=O (stereo not given in full)	–	–	–	–	–	–
CC(C)(C)n1nnnc1C(CCc1ccccc1)N1CCC(n2c(=O)[nH]c3ccccc32)CC1 (stereo not given)	·	?	13µM	13µM	?	?
O=c1[nH]c2ccccc2n1C1CCN(C(CCc2ccccc2)c2nnnn2C2CCCCC2)CC1 (stereo not given)	·	–	21µM	13µM	-61	–
C=C(CC1CC(O)[C@]2(C)OC3CC4OC5C[C@]6(C)O[C@]7(C)CCC8OC9C[C@]%10(C)OC%11C(C)=CC(=O)OC%11CC%10OC9C[C@@H](C)C8OC7CC6O[C@]5(C)C/C=C\C4OC3CC2O1)C(=O)O (stereo not given in full)	–	–	?	?	–	–
O=c1c2ccccc2nc(/C=C/c2ccc3c(c2)OCO3)n1-c1ccccc1	–	–	?	23.1µM	–	–
Cc1cccc(N2CCN(Cc3ccc4c(c3)OCO4)CC2)c1C	–	–	?	?	–	?
O=C(O)[C@H](O)[C@@H](O)C(=O)O	–	–	–	–	–	–
COC(=O)C1=C(c2ccc(F)cc2OCc2ccccc2)C[C@@H]2CC[C@H]1N2C(=O)NCc1ccccc1C(F)(F)F	–	–	?	?	–	–
C[C@]12CCC3=C4CCC(=O)C=C4CC[C@H]3C1CC[C@@H]2O (stereo not given in full)	–	–	–	?	–	–
COc1cc([N+](=O)[O-])c2ncccc2c1[N+](=O)[O-]	·	14.6µM	2.59µM	4.61µM	-116.6	7.31µM
COC(=O)C1=C(c2ccc(-c3ccccc3)c(F)c2)C[C@@H]2CC[C@H]1N2C(=O)N1CCOCC1	–	–	1.16µM	1.3µM	?	–
Nc1ccc(C2(c3ccc(N)cc3)CN3CCC2CC3)cc1	–	–	18.4µM	13µM	–	–
Fc1ccc(N2Cc3ccccc3-n3nncc3C2)cc1	·	–	?	?	–	–
COC(=O)C1=C(c2ccc(-c3ccccc3)c(F)c2)C[C@@H]2CC[C@H]1N2C(=O)N1CCc2cc(OC)c(OC)cc2C1	?	–	?	?	?	–
CCN(CC)C(=O)c1ccc(NC(=O)COc2ccccc2F)cc1	–	–	–	–	–	–
COC(=O)CCCC(NC(=S)N1CC2C[C@@H](C1)Cn1c2cccc1=O)C(=O)OC (stereo not given in full)	–	–	–	–	–	–
COc1cccc(-n2c(/C=C\c3ccc(Cl)cc3)nc3ccccc3c2=O)c1	·	·	?	18.4µM	·	·
CCOC(=O)C1C(=O)N(C)C2(C)CC1c1cc(OC)ccc1O2 (stereo not given)	–	–	–	–	–	–
CCOc1cc(CNCCc2cccc(F)c2)ccc1OC	–	–	?	?	–	–
CN(C)c1c([N+](=O)[O-])cc(N2C(=O)C=CC2=O)cc1[N+](=O)[O-]	–	–	1.3µM	1.3µM	-98.6	–
SMILES	uPA surface inh	HT1080-NT tox	DT40 TDP1 CPT	TDP1 cell noCPT	IL-1B inflam inh	HT1080 IDH1KD tx
COC(=O)C1=C(c2ccc(F)cc2OCc2ccccc2)C[C@@H]2CC[C@H]1N2C(=O)NCc1ccc(F)cc1	–	–	?	?	–	–
CCOP(=O)(OCC)C(O)c1ccc(OC)cc1 (stereo not given)	–	–	–	–	–	–
CCN(CC)C(=O)c1ccc(NC(=O)CCn2nc(-c3ccc(Cl)cc3)c3ccccc3c2=O)cc1	·	·	?	18µM	·	·
O=C1NCN(c2ccccc2)C12CCN(C(c1ccnc3ccccc13)c1nnnn1C1CCCCC1)CC2 (stereo not given)	·	–	?	?	–	–
O=C(C(=O)N1CCOCC1)c1cn(Cc2ccccc2F)c2ccccc12	–	–	–	–	–	–
CNC(=O)Oc1ccc(-c2cn3cc(C)ccc3n2)cc1	–	–	?	12µM	?	–
C#C[C@]1(O)CC[C@H]2[C@@H]3CCC4=Cc5nc6nc7ccccc7n6cc5C[C@]4(C)[C@H]3CC[C@@]21C	–	–	?	11.6µM	–	–
CNc1ccc2oc(C[C@H]3O[C@@]4(CC[C@H]3C)O[C@H]([C@H](C)C(=O)c3ccc[nH]3)[C@H](C)C[C@H]4C)nc2c1C(=O)O	?	1.46µM	0.0259µM	0.184µM	–	2.06µM
C=CCn1c(O)c(C(CC)=NCc2cc(OC)cc(OC)c2)c(=O)[nH]c1=O	–	23.1µM	7.31µM	7.31µM	–	23.1µM
O=C(OCc1ccccc1)N1CCC2CC1c1cc(N3Cc4ccccc4-n4nncc4C3)ccc12 (stereo not given)	·	–	7.31µM	5.8µM	–	–
O=C(CCCN1CCC2(CC1)C(=O)N(Cc1cccc(F)c1)CN2c1ccccc1)c1ccc(F)cc1	·	·	30µM	15µM	·	·
CSCCC(c1nnnn1-c1c(C)cccc1C)N1CCC(n2c(=O)[nH]c3ccccc32)CC1 (stereo not given)	·	–	26µM	18µM	–	–
CCOc1ccc(-n2c(O)c(N=Nc3ccc([N+](=O)[O-])cc3)c(=O)[nH]c2=O)cc1	–	–	?	?	–	–
CC(C)(OOC1(c2ccccc2)NC(=O)c2ccccc21)c1ccccc1 (stereo not given)	·	–	?	18µM	–	–
COC(=O)C1=C(c2ccccc2)C[C@@H]2CC[C@H]1N2C(=O)NCCCOC(C)C	–	–	–	–	–	–
